# In the library only some 7.6% were active in any assay of this set; here they are far more common.
# Gal4-VP16 FLuc: inhibits Gal4-VP16 luciferase reporter, ROR gamma counter-screen; 3.5% of 310,000 active; Potency, µM (series often up to 53.6 µM), without a hit: at the top dose activity, negative = inhibition, usual class: inhibitors; AID 2546; Drosophila S2 Gal4-VP16 UAS-luciferase, luminescence, 20 h;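 note: Gal4-VP16 expression switched on by copper sulfate through the metallothionein promoter; potency is the fitted concentration of half-maximal effect; % is set by controls: 0 for no effect and ±100 for the full control effect; nearly all actives have a fitted effect of over 50% in size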
# ELG1 repair inh: inhibitors of ELG1-dependent DNA repair in HEK293T cells | HEK293T ELG1-luciferase reporter, luminescence, 16 h; DNA damage induced by 5-fluorouridine | Potency, µM (highest dose often 46.1 µM), for the others: at the highest dose activity change, negative = inhibition, actives largely listed as inhibitors | 2.3% of 330,000 active | AID 504467; note: potency is the fitted concentration of half-maximal effect; % is set by controls: 0 for no effect and ±100 for the full control effect; nearly all actives have a fitted effect of over 55% in size
#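 Reporter activity after DNA damage by 5-fluorouridine is monitored. Compound-treated cells incubate 16 hr at 37 °C, then ONE-Glo is added for 30 min before luminescence reading.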
# RORgamma inh: inhibitors of mouse ROR gamma transcriptional activity. Drosophila S2 Gal4-RORgamma UAS-luciferase reporter, 20 h. Potency, µM (series often up to 53.6 µM), for inactives: at the top dose activity change, negative = inhibition, actives largely listed as inhibitors. 5.4% of 310,000 active. AID 2551; note: potency is the fitted concentration of half-maximal effect; % is set by controls: 0 for no effect and ±100 for the full control effect; nearly all actives have a fitted effect of over 60% in size
# Target sequence (P51450 whole entry, looked up, the tested form may be a part): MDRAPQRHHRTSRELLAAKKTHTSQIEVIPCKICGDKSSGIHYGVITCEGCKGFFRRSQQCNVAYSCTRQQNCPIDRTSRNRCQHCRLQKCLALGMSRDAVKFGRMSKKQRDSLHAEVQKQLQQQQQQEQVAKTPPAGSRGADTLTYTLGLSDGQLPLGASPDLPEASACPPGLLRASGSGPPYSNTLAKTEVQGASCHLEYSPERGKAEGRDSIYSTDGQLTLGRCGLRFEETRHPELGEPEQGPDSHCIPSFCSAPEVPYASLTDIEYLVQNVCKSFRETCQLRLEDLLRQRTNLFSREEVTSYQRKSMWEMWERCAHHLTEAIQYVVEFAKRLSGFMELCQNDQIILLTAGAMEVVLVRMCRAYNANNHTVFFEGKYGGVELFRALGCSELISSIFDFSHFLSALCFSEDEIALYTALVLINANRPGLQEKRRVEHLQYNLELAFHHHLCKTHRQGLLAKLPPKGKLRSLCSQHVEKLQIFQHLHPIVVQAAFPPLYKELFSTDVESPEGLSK
#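 Drosophila S2 cells stably expressing Gal4-DBD/mouse RORγ fusion under metallothionein promoter plus UAS-luciferase; compound 1 h, then 700 uM CuSO4 induction for 20 h at ambient temperature; inhibition read as reduced luminescence.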
# p53 reactivator: restores transcriptional activity of mutant p53. H1299 p53-A138V BP100-luciferase reporter, luminescence, 24 h. Potency, µM (top dose mostly 92.2 µM), for inactives: at the highest dose activity change, positive = activation, most hits filed as activators. 0.063% of 320,000 active. AID 504706; note: potency is the fitted concentration of half-maximal effect; % of control where 0% means no effect; nearly all actives have a fitted effect of over 45% in size
#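 H1299 (p53-null), stable ts p53-A138V + BP100-Luc; 1000 cells/well, Opti-MEM/10% FBS; cpd 4 pt, 1:5; 24 h, 37 deg C, 5% CO2; detection reagent 10 min RT; luminescence.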
# BRCA1 expr act: increases BRCA1 expression; MCF7-BRCA1-FFLuc reporter, luminescence, 48 h; response scale: scaled: vehicle 0%, 10 µM genistein 100%; Potency, µM (titrated, usually from 46.1 µM), for inactives: at the top dose activation, usual class: activators; 1.1% of 380,000 active; AID 624202; note: potency is the fitted concentration of half-maximal effect; nearly all actives have a fitted effect of over 80% in size
#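 MCF7 cells carrying a BRCA1-firefly luciferase reporter (2000 cells/well, phenol-red free MEM) were attached for 2 h at 37 °C, then given compounds for 48 h. Luminescence was read 15 min after luciferase reagent; activity normalized to genistein (10 microM) and DMSO.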
# Giardia killer: Giardia lamblia killing. Giardia lamblia trophozoite viability. activity change, % at 7.66 µM, hits read low. 0.15% of 340,000 active. AID 540267; in the data active = activity change below about -80%; inconclusive = between about -30% and that limit;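 note: parasites exposed to compound for two days anaerobically before the ATP read; % is set by controls: 0 for no effect and ±100 for the full control effect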
#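 Trophozoites 100 cells/well + cpd; 48 hrs, 37 deg C, anaerobic. ATPLite 1-Step added, 15-30 min RT, luminescence read (ATP-based viability).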
# An asterisk follows results filed as active; ? = inconclusive; / = no result given; [ ] = dose if it differs, or a comment. Unless noted, calls come from the whole dose curve; as a rule, active = well fitted curve in the direction sought with a large enough effect; inconclusive = small, poorly fitted or top-dose-only effect, or another doubt; inactive = no such curve, though single readings can be large; an effect the other way counts as inactive or inconclusive.
SMILES,Gal4-VP16 FLuc,ELG1 repair inh,RORgamma inh,p53 reactivator,BRCA1 expr act,Giardia killer
O=C(COc1ncnc2ccccc12)Nc1ccc(Cl)c(S(=O)(=O)N2CCOCC2)c1,2%,?,10%,-1%,1%,4
CC(C)(C)C1CCC(=NNc2nc3ccccc3[nH]2)CC1 (configuration not stated),7%,-1%,18µM*,4%,-4%,4
NNC(=S)NCCc1ccccc1,10µM*,14%,3.5µM*,-3%,29%,9
COc1ccc(NC(=O)CSc2nc(=O)n(CCN3CCOCC3)c3c2CCCC3)c(OC)c1,/,1%,/,-9%,-12%,12
CCOC(=O)c1nnc(-c2ccccc2)nc1Oc1ccccc1Cl,5µM*,-7%,4.5µM*,6%,-9%,3
COc1ccc(-c2nc(NC(=O)c3cc(C(C)(C)C)nn3C)sc2C)cc1,-11%,8.2µM*,?,19%,-50%,-4
Cc1ccnc(NC(=O)C2CCCN(S(=O)(=O)c3cnc[nH]3)C2)c1 (configuration not stated),2%,-4%,5%,7%,-3%,-9
CC1CCN(C2=NC(=O)/C(=C/c3cn(-c4ccccc4)nc3-c3cccc(S(=O)(=O)N(C)C)c3)S2)CC1,-5%,5.2µM*,2%,-24%,-11%,0
CCOC(=O)Nc1sc(C(=O)N(CC)CC)c(C)c1C(=O)OCC,2%,0%,?,2%,-3%,-7
O=[N+]([O-])c1ccc(NC(=S)NCCc2ccc(Cl)cc2)cc1,3.5µM*,-8%,0.63µM*,1%,-81%,-15
C=CCn1cccc(C(=O)Nc2ccc(Cl)cc2)c1=O,4%,?,29%,12%,5.6µM*,10
CCOC(=O)c1ccc(N2C(=O)C(CC(N)=O)N(NC(=O)c3cccc(F)c3)C2=S)cc1 (configuration not stated),2%,-5%,-42%,-5%,-3%,48
CCOC(=O)C1=C(C)NC(=S)N(C(C)=O)C1c1ccc(Cl)cc1 (configuration not stated),18µM*,?,7.9µM*,-2%,-30%,0
C/C(=N\NC(=O)c1n[nH]c2c1CCC2)c1ccco1,13µM*,?,8.9µM*,5%,-50%,-17
CC(=O)N1c2ccc(S(=O)(=O)N(C)CC(=O)Nc3cccc(C)c3)cc2CC1C (configuration not stated),?,0%,?,1%,5%,-7
CCOc1cc(/C=C2\SC(=O)N(c3ccc(O)cc3)C2=O)ccc1O,-7%,-25%,-15%,9%,15%,-21
COc1ccc(S(=O)(=O)N(C)CC(=O)Nc2c(F)cccc2F)cc1,?,5%,-37%,-3%,4%,18
COC(=O)c1ccccc1-c1cn(C)c2ccccc2c1=O,2%,-4%,-16%,-10%,-18%,-13
Nn1c(-c2ccc(F)cc2)nc2ccccc2c1=O,-18%,-17%,0%,0%,15%,-5
Cc1ccc(N2CC(C(=O)N/N=C/c3c(F)cccc3Cl)CC2=O)cc1 (configuration not stated),-3%,9.2µM*,-2%,?,-6%,-3
C=CCN=Cc1c(C)[nH]n(-c2ccccc2)c1=O,-7%,?,26%,?,13µM*,4
Cc1cc(C)nc(NC(=O)c2cccs2)n1,3%,23%,7%,8%,13%,4
CC(=O)Nc1nc2ccccc2n1Cc1ccccc1C,3.2µM*,-16%,2µM*,?,-25%,5
CCC1=NN(C(=O)c2ccc(Br)cc2)C(O)(c2ccc(C)cc2)C1 (configuration not stated),11µM*,1%,13µM*,-6%,-44%,4
N#Cc1c(N2CCOCC2)nsc1-c1ccc(C(F)(F)F)cc1,4%,?,?,3%,5µM*,-5
SMILES,Gal4-VP16 FLuc,ELG1 repair inh,RORgamma inh,p53 reactivator,BRCA1 expr act,Giardia killer
Cc1ccc(C(=O)N/N=C(/CC(=O)c2cccs2)C(F)(F)F)cc1,7.1µM*,-29%,11µM*,5%,-50%,8
Nc1nc(NC(=O)c2ccccc2)nn1-c1ccccc1,4%,?,-27%,?,?,23
O=C(/C=C/c1ccc(Cl)cc1Cl)NC(=S)Nc1ccccn1,5µM*,?,2.8µM*,?,?,-20
Cc1cccc(Nc2nc(-c3ccc(O)cc3O)cs2)n1,?,?,4µM*,-24%,?,-8
Cc1ccc(NS(=O)(=O)c2ccc(N/N=C/c3ccncc3)c([N+](=O)[O-])c2)c(C)c1,-28%,-5%,1%,-5%,-4%,6
CN(C(=O)c1cccc(NC(=O)C2CCCN(C(=O)OC(C)(C)C)C2)c1)C1CCC1 (configuration not stated),/,?,/,0%,-19%,-11
O=C(/C=C/c1ccc(Br)cc1)c1ccco1,11µM*,?,?,?,-9%,1
CC(C)c1ccc(CNc2ccc3c(c2)ncn3C)cc1,?,?,-24%,14%,98%,15
CCOc1ccc(-c2nnc3ccc(SCc4ccc(C(=O)OC)o4)nn23)cc1,?,21µM*,-5%,-3%,-31%,13
Cc1ccc(C(=O)Nc2cccc(S(=O)(=O)N3CCCCC3)c2)cc1S(=O)(=O)N1CCOCC1,/,/,/,/,-45%,-15
COC(=O)c1sc(N)c(C(=O)OC)c1COC(=O)CNS(=O)(=O)c1ccc(C)c(C)c1,0%,?,37%,-3%,-6%,-7
CCOC(=O)C1CCCN(S(=O)(=O)c2cc(C(=O)OC)n(C)c2)C1 (configuration not stated),16µM*,-16%,42%,8%,-1%,-2
CC1(C)Cc2c(sc3ncn4c(=S)[nH]nc4c23)CO1,-6%,-8%,?,0%,-1%,?
O=C(NC(=S)N1CCN(c2ccc([N+](=O)[O-])cc2Cl)CC1)c1ccco1,0.032µM*,-9%,0.02µM*,-6%,-22%,-14
Cn1nnnc1SCc1ccc(C(=O)Nc2ccc(Br)cc2)cc1,3%,?,16%,12%,10µM*,-18
O=C(NC(=S)Nc1ccc(CN2CCOCC2)cc1)c1cccc([N+](=O)[O-])c1,?,2%,?,-8%,1%,-1
NC(=NCc1ccco1)NC(=O)c1ccc(Cl)cc1,-7%,?,38%,29%,11µM*,-6
COc1ccc(-c2c[n+]3c(n2-c2ccccc2)SCC3)cc1,-16%,?,21%,-1%,-39%,-8
O=C(CCCn1c(=O)[nH]c2ccc(Br)cc2c1=O)N1CCN(c2cccc(Cl)c2)CC1,/,/,/,/,-10%,/
COc1cc(/C=C/C(=O)OCC(=O)Nc2ccc3c(c2)OCO3)ccc1O,/,?,/,?,-24%,-12
Cn1nnnc1SCCNCc1cc(Br)ccc1OCc1ccccc1Cl,/,/,/,/,-60%,/
c1ccc2c(c1)NCC1CCCN21 (configuration not stated),-6%,?,0%,4%,-22%,-29
Cc1ccccc1NC(=S)N1CCC(NC(=O)c2ccco2)CC1,-3%[10 µM],4%,7%,-1%,0%,11
CC(C)[C@H](NC(=O)OC(C)(C)C)c1nnc(S(=O)(=O)Cc2c(F)cccc2Cl)o1,5µM*,-5%,4.5µM*,-22%,-25%,4
CS(=O)(=O)Nc1ccc(C(=O)NCCSCc2ccccc2)cc1,4%,-8%,-12%,-3%,-28%,17

# Screens deposited in PubChem by National Center for Advancing Translational Sciences (NCATS).
